Consider eight compounds from PubChem BioAssay (NCI).

Molecules are shown by their SMILES. About 83,000 compounds went through this panel and 20% of them were active in at least one assay; those are over-represented in the sample as a whole.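 Note: values are percent growth. 100 is the growth of untreated cells, values between 100 and 0 indicate rising inhibition; between -100 and 0 indicates cell death.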 Unmarked numbers belong to inactive results. Active and inactive are the calls of the source. The calls were made as follows: active = growth percent below 10; inactive = the rest.

Holding throughout (test): NCI-60 one-dose screen, 48 h (100 = growth as untreated, 0 = no growth, -100 = all killed)
The test system of one assay is SR leukemia. The settings on record: 10 µM unless noted.
Another assay deals with RPMI-8226 leukemia. To be noted: 10 µM unless noted.
Another assay concerns OVCAR-8 ovarian. The settings on record: 10 µM unless noted.
The next assay relates to OVCAR-5 ovarian. To be noted: 10 µM unless noted.
A further assay deals with OVCAR-4 ovarian. To be noted: 10 µM unless noted.
The test system of the next assay is SK-OV-3 ovarian. To be noted: 10 µM unless noted.
Another assay has as its system IGROV1 ovarian. To be noted: 10 µM unless noted.
The next assay concerns OVCAR-3 ovarian. The settings on record: 10 µM unless noted.
In a further assay the test system is HS 578T breast. To be noted: 10 µM.
For the next assay, the system named is NCI/ADR-RES ovarian. To be noted: 10 µM unless noted.
For a further assay, the system named is T-47D breast. The settings on record: 10 µM unless noted.
A further assay relates to MDA-MB-435 melanoma. To be noted: 10 µM unless noted.
The test system of the next assay is SW-620 colon. To be noted: 10 µM unless noted.
In another assay the test system is MCF7 breast. The settings on record: 10 µM unless noted.
In another assay the test system is HCT-116 colon. The settings on record: 10 µM unless noted.
Another assay deals with HCC-2998 colon. To be noted: 10 µM.
The subject of the next assay is KM12 colon. To be noted: 10 µM unless noted.
The subject of a further assay is BT-549 breast. To be noted: 10 µM unless noted.

For `O=[N+]([O-])c1cc(Br)cc2c1[nH]c1ccc(Br)cc12`, the growth with SR leukemia was 77.2%; in the assay on RPMI-8226 leukemia, 78.2%; in the assay on OVCAR-8 ovarian it was 57.7%; with OVCAR-5 ovarian it was 80.4%; in the assay with OVCAR-4 ovarian it was -26.5% (active); in the assay on SK-OV-3 ovarian it was 34.5%. Besides, the growth in the assay with IGROV1 ovarian was 36.6%; in the assay with OVCAR-3 ovarian, 43.3%; in the assay on HS 578T breast, 65.4%; with NCI/ADR-RES ovarian, 70.4%; in the assay on T-47D breast, 42.9%; in the assay with MDA-MB-435 melanoma it was 86.4%. For the same compound, the growth with SW-620 colon was 67%; with MCF7 breast it was 45.8%; in the assay on HCT-116 colon it was 36.6%; in the assay with HCC-2998 colon, 94.3%; in the assay with KM12 colon, 71.4%.
`Cc1cc(C2(c3ccc(O)c(C)c3)OS(=O)(=O)c3ccccc32)ccc1O`: the growth in the assay with SR leukemia was 97.2%; in the assay with RPMI-8226 leukemia, 99.3%; in the assay with OVCAR-8 ovarian it was 107%; in the assay with OVCAR-5 ovarian, 110%; in the assay on OVCAR-4 ovarian, 107%; in the assay with SK-OV-3 ovarian it was 111%. Also, the growth in the assay on IGROV1 ovarian is 105%; with OVCAR-3 ovarian, 119%; in the assay on HS 578T breast, 101%; in the assay on NCI/ADR-RES ovarian, 109%; with T-47D breast, 110%; in the assay with MDA-MB-435 melanoma, 113%. For the same compound, the figures for the growth with SW-620 colon, in the assay with HCC-2998 colon and in the assay with KM12 colon were 108%, 114% and 110%, respectively.
Regarding `C[C@@]1(C(=O)Nc2ccc(F)nc2)CCCN1c1nc(Nc2cc(C3CC3)[nH]n2)c2cccn2n1`, the growth with SR leukemia is -0.827% (active); in the assay on RPMI-8226 leukemia, 62.1%; in the assay with OVCAR-8 ovarian, 38.6%; with OVCAR-5 ovarian, 14.7%; in the assay with OVCAR-4 ovarian, 0.224% (active); with SK-OV-3 ovarian it was 18.7%. The growth is 1.38% (active) in the assay with IGROV1 ovarian; 57.4% with OVCAR-3 ovarian; 32% in the assay on NCI/ADR-RES ovarian; 7.7% (active) in the assay on T-47D breast; 27.3% in the assay on BT-549 breast; 38.1% in the assay with MDA-MB-435 melanoma. In addition, the growth in the assay on SW-620 colon was 16.4%; in the assay with MCF7 breast it was 17.9%; with HCT-116 colon, 7.82% (active); in the assay on HCC-2998 colon, 42.2%.
With `CCCCOc1nc2cc(Cl)ccc2cc1/C=C/c1cc(/C=C/c2cc3ccc(Cl)cc3nc2OCCCC)n(-c2ccccc2)n1`, the growth in the assay on SR leukemia is 73%; with RPMI-8226 leukemia, 111%; in the assay with OVCAR-8 ovarian, 77.8%; in the assay on OVCAR-5 ovarian it was 107%; in the assay on OVCAR-4 ovarian it was 111%; in the assay with SK-OV-3 ovarian it was 51.5%. Also, the growth is 89.3% with IGROV1 ovarian; 103% with OVCAR-3 ovarian; 93.2% with NCI/ADR-RES ovarian; 65.7% in the assay on T-47D breast; 89.3% in the assay with BT-549 breast; 112% in the assay on MDA-MB-435 melanoma. Besides, the growth was 105% with SW-620 colon; 94.5% in the assay on MCF7 breast; 85.3% in the assay on HCT-116 colon; 102% with HCC-2998 colon; 94.9% in the assay on KM12 colon.
`O=C(/C=C/c1ccc2c(c1)OCO2)c1c(O)c2ccccc2oc1=O`: the growth is 79% with SR leukemia; 115% with RPMI-8226 leukemia; 93.9% with OVCAR-8 ovarian; 102% in the assay with OVCAR-5 ovarian; 106% in the assay on OVCAR-4 ovarian; 94.2% in the assay with SK-OV-3 ovarian. Further, the growth was 112% with IGROV1 ovarian; 104% in the assay on OVCAR-3 ovarian; 102% in the assay with NCI/ADR-RES ovarian; 89% with T-47D breast; 95.8% with BT-549 breast; 104% in the assay with MDA-MB-435 melanoma. The growth was 128% in the assay with SW-620 colon, 88.9% in the assay with MCF7 breast and 86.9% with HCT-116 colon.
With `O=C(Cn1ccnc1)Nc1ccc(-c2nc3ccccc3s2)cc1`, the growth with SR leukemia is 36.5%; with RPMI-8226 leukemia it was 52%; with OVCAR-8 ovarian it was 80.3%; in the assay on OVCAR-5 ovarian, 104%; in the assay with OVCAR-4 ovarian it was 34.8%; with SK-OV-3 ovarian, 87.8%. For the same compound, the growth in the assay with IGROV1 ovarian is 68.9%; in the assay on OVCAR-3 ovarian, 62.2%; in the assay on HS 578T breast, 86.9%; in the assay on NCI/ADR-RES ovarian it was 88.2%; in the assay with T-47D breast, 51.4%; in the assay on MDA-MB-435 melanoma, 81.6%. Also, the growth in the assay with SW-620 colon is 99.8%; in the assay with MCF7 breast, 61.3%; in the assay with HCT-116 colon, 68.2%; with HCC-2998 colon, 94.9%; in the assay with KM12 colon it was 84.4%.
For `O=S1(=O)OC(c2cc(Cl)c(O)c(Br)c2)(c2cc(Cl)c(O)c(Br)c2)c2ccccc21`, the growth is 92.4% with SR leukemia; 102% in the assay with RPMI-8226 leukemia; 89.8% with OVCAR-8 ovarian; 100% in the assay on OVCAR-5 ovarian; 101% in the assay on OVCAR-4 ovarian; 109% with SK-OV-3 ovarian. Also, the growth was 95.6% in the assay on IGROV1 ovarian; 115% in the assay with OVCAR-3 ovarian; 94.1% in the assay on HS 578T breast; 102% in the assay on NCI/ADR-RES ovarian; 114% in the assay with T-47D breast; 124% in the assay on MDA-MB-435 melanoma. The growth is 99.6% in the assay on SW-620 colon, 104% with MCF7 breast and 106% in the assay with KM12 colon.
Consider `Cc1cc(Nc2nc(N[C@@H](C)c3ncc(F)cn3)ncc2Cl)n[nH]1`, for which the growth in the assay with SR leukemia was 7% (active); in the assay with RPMI-8226 leukemia, 89.9%; in the assay with OVCAR-8 ovarian, 88.1%; with OVCAR-5 ovarian, 59.8%; in the assay on OVCAR-4 ovarian it was 91.6%; with SK-OV-3 ovarian, 75.3%. The growth in the assay on IGROV1 ovarian is 45%; in the assay on OVCAR-3 ovarian, 93.3%; in the assay on NCI/ADR-RES ovarian, 87.5%; with T-47D breast, 86.5%; with BT-549 breast, 65.3%; in the assay with MDA-MB-435 melanoma, 77.2%. Also, the growth was 58% in the assay with SW-620 colon; 63.1% in the assay on MCF7 breast; 62.4% in the assay on HCT-116 colon; 61.4% in the assay on HCC-2998 colon; 14.7% in the assay on KM12 colon.
